Only some compounds are listed: those with a hit (about 4.2% of all), similar ones and a draw of the others.
uPA surface inh: qHTS for Inhibitors of Cell Surface uPA Generation; cell surface uPA generation assay, qHTS; Potency, µM (highest dose often 38.3 µM), most hits filed as inhibitors; 0.31% of 330,000 active; active means well fitted inhibition curve with a large enough effect; inconclusive means small, poorly fitted or top-dose-only effect; inactive means no such curve, though single readings can be large or run the other way; tested in mouse RAW 264.7 cells; further: nearly all actives have a fitted effect of over 55% in size
Sfp PPTase inh: qHTS Assay for Inhibitors of Bacillus subtilis Sfp phosphopantetheinyl transferase (PPTase); 4'-phosphopantetheinyl transferase ffp (Bacillus subtilis), Q9F4F7; Biochemical Sfp PPTase activity, qHTS; Potency, µM, hits mostly inhibitors; 3.5% of 310,000 active; AID 1490, 2009;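 further: the enzyme is Sfp with the accession as filed and its product quenches rhodamine fluorescence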
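Step 1, compound plus 15 nM Sfp-PPTase, 15 min, room temperature. Step 2, add rhodamine-CoA (5 uM) and BHQ-2-YbbR (12.5 uM). Step 3, read 525/598 nm fluorescence at 0 and 30 min.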
TCR activator: Activators of T cell receptors: qHTS campaign | primary human leukocytes, anti-CD3, IL-2 HTRF, 48 h | Potency, µM (highest dose often 9.22 µM), actives largely listed as activators | 330,000 tested, under 10 active
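Using a-CD3 beads without co-stimulation, primary human leukocytes were exposed to compounds for 48 hr. An HTRF IL-2 kit measured the cytokine, with europium-to-d2 energy transfer producing emission at 665nm upon 320nm excitation.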
ClpP mod: qHTS Assay for Activators of ClpP; purified B. subtilis ClpP, FRET peptide cleavage, 20 min; AID 651965, 2013; Potency, µM (doses to about 57.5 µM); 1.9% of 340,000 active; active means well fitted falling curve with a large enough effect; inconclusive means small, poorly fitted or top-dose-only effect; inactive means no such curve, though single readings can be large or run the other way; further: the source files actives as falling curves though it sought activators and does not explain the sign; nearly all actives have a fitted effect of over 65% in size
Target sequence (P80244 whole entry, looked up): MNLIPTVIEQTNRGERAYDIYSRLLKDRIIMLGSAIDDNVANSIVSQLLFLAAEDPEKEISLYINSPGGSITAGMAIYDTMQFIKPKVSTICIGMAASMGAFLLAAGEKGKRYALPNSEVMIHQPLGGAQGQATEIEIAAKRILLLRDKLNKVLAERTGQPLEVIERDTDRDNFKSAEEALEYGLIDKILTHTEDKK
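ClpP 10 microg/mL final, pH 8 Tris/KCl buffer with BSA, glycerol, Tween-20; compound pinned in; FRET-FV substrate; RT 20 min; Ex320/Em430; ΔFRET vs ADEP 5.8 microM, DMSO, no enzyme.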
Large screens that a line does not name were inactive; ! = a repeat was not active. Unless noted, the call rests on the fitted dose curve; in most records, active means well fitted curve in the direction sought with a large enough effect; inconclusive means small, poorly fitted or top-dose-only effect, or another doubt; inactive means no such curve, though single readings can be large; an effect the other way counts as inactive or inconclusive.

CCOC(=O)c1[nH]c2cc(OC)c(OC)cc2c1NC(=O)C(C)N1CCN(Cc2ccccc2)CC1 (stereo not given)	ClpP mod 32µM
COc1ccc(NC(=S)N/C(=N/S(=O)(=O)c2ccc(C)cc2)c2ccccc2)cc1	Sfp PPTase inh 50µM
COc1cc2c(cc1OC)-c1cc(NCc3ccccn3)nc(=O)n1CC2	ClpP mod 28.2µM
CCOC(=O)CN(C(=O)CSc1nnc(-c2cccc(OC)c2)o1)c1ccc(F)cc1	none
Cc1ccc(C(=O)Nc2sc3c(c2C(=O)NCc2ccco2)CCCC3)cc1	none
NC(C(=O)O)C(O)c1ccc(O)c(O)c1 (stereo not given)	Sfp PPTase inh 45µM (no result: uPA surface inh, TCR activator, ClpP mod)
Cc1cc(NC(=O)CSc2nnc(-c3ccncc3)n2C)n(-c2ccccc2)n1	none
O=C(O)/C=C/C(=O)Nc1ccccc1SC(F)(F)F	uPA surface inh inconclusive, Sfp PPTase inh 12.6µM
C/C(=N\NC(=O)C1(C)CC1(Br)Br)c1cccc(NC(=O)C2CCC2)c1 (stereo not given)	ClpP mod 22.4µM
CCN1CCN(C(=S)c2ccc(SC)cc2)CC1	Sfp PPTase inh 28µM
Cc1nn2c3c(cnc2c1-c1ccccc1)C(=O)CC(c1ccco1)C3 (stereo not given)	Sfp PPTase inh 89µM
COc1ccc(OC)c(-c2nc(C(N)=O)c3[nH]c(=O)n(-c4ccc(F)cc4)c3n2)c1	none
CCOC(=O)c1[nH]c2ccc(OC)cc2c1NC(=O)OC	ClpP mod 28µM
CC(C)Oc1cccc(NC(=O)C2CCN(S(=O)(=O)Cc3ccccc3)CC2)c1	none (no result: uPA surface inh, Sfp PPTase inh, TCR activator)
COCCCNC(=O)c1ccc(Cn2c(=O)c3cccn3c3cccnc32)cc1	none (no result: uPA surface inh, Sfp PPTase inh, TCR activator)
COC(=O)c1ccc(COc2ccc3c(C)c(C)c(=O)oc3c2C)o1	none
NC(=O)C1CCN(C(=S)c2ccc(-c3ccc(Br)cc3)o2)CC1	Sfp PPTase inh 15.8µM (no result: ClpP mod)
CCCc1cc(=O)n2[nH]c(NCc3ccccc3OC)nc2n1	none (no result: uPA surface inh, Sfp PPTase inh, TCR activator)
CC(C)C(NS(=O)(=O)c1ccccc1)C(=O)OCc1cc([N+](=O)[O-])cc2c1OCOC2 (stereo not given)	ClpP mod 32µM
O=c1ccc(/C=C/c2ccccc2)nn1Cc1ccccc1Cl	ClpP mod inconclusive
CCOC(=O)CCSc1nc(N2CCOCC2)c2c(c1C#N)CC(C)(C)OC2	none (no result: ClpP mod)
COc1ccc(C2=CC(c3ccc(F)cc3)n3nnnc3N2)cc1 (stereo not given)	ClpP mod inconclusive
NC(C(=O)O)c1cc(O)c(Cl)c(O)c1 (stereo not given)	none (no result: uPA surface inh, TCR activator, ClpP mod)
COc1cccc(NC(=O)C(NCC2CCCCC2)c2ccccc2)c1 (stereo not given)	Sfp PPTase inh 50µM
O=C(Nc1ccc(Br)cc1F)c1cc2nc(-c3ccco3)cc(C(F)(F)Cl)n2n1	none (no result: uPA surface inh, Sfp PPTase inh, TCR activator)
O=C(Nc1sc2c(c1C(=O)NCc1ccco1)CCCC2)c1ccc2c(c1)OCO2	Sfp PPTase inh 44.7µM (no result: TCR activator)
Cc1ccc[n+](/C(C(=S)NCc2ccco2)=C(/[O-])c2ccccc2Cl)c1	Sfp PPTase inh 44.7µM
O=C(CCN1CCc2ccccc2C(c2ccccc2)C1)c1ccc2c(c1)OCCO2 (stereo not given)	Sfp PPTase inh 44.7µM
O=C(NNc1nc2ccccc2s1)c1ccccc1F	none
O=C(c1cc2ccccc2[nH]1)c1cc2cc(O)ccc2[nH]1	none (no result: uPA surface inh, Sfp PPTase inh, TCR activator)
COc1cc2c(cc1OC)-c1cc(NC3CC3)nc(=O)n1CC2	none
Cc1ccc(-c2cc(-c3ccccc3)nc(Cl)n2)cc1	ClpP mod 28µM
COc1cc(OC)c(OC)cc1CN1CCN(Cc2ccc(SC)cc2)CC1	Sfp PPTase inh inconclusive
Brc1ccc(-c2cn3nc4c(nc3n2)CCCC4)cc1	Sfp PPTase inh inconclusive
NC(=S)Nc1cccc2cccnc12	Sfp PPTase inh inconclusive
N[C@H](C(=O)O)c1cccc(O)c1	Sfp PPTase inh 45µM! (no result: uPA surface inh, TCR activator, ClpP mod)
O=C1c2cccc3cccc(c23)C(=O)N1c1ccncc1	ClpP mod 10µM
COc1ccc(-c2nnc(SCC(=O)Nc3ccc(C(C)=O)cc3)nc2-c2ccc(OC)cc2)cc1	none (no result: uPA surface inh, Sfp PPTase inh, TCR activator)
Cc1cc(Br)ccc1NC(=O)COC(=O)c1ccccc1OCC(N)=O	none (no result: uPA surface inh, Sfp PPTase inh, TCR activator)
O=c1[nH]nc(Cc2ccc(-c3ccc(Cl)cc3)o2)c2ccccc12	Sfp PPTase inh 56µM
CCN1C2=C(C(=O)CCC2)C(c2ccc(O)cc2)C2=C1CCCC2=O	none
O=c1c(-c2cccs2)nc2cnc(N3CCNCC3)nc2n1C1CC1	none (no result: uPA surface inh, TCR activator, ClpP mod)
CCOC(=O)CSC1=NC(=O)/C(=C/c2ccc(Br)cc2)S1	Sfp PPTase inh 56µM (no result: ClpP mod)
Cc1ccccc1NCc1cccn1-c1nnc(N2CCC(C)CC2)s1	none (no result: uPA surface inh, Sfp PPTase inh, TCR activator)
O=c1ccc(/C=C/c2ccccc2)nn1Cc1ccc(Cl)cc1Cl	ClpP mod 28.2µM
Nc1nc(N2CCCCC2)nc2ccccc12	ClpP mod 18µM
CCCCOC(=O)C(C)Nc1n[nH]c(=S)[nH]c1=O (stereo not given)	Sfp PPTase inh 50.1µM
COc1ccc(/C=C/c2ccc3ccccc3[n+]2C)c(OC)c1OC	none (no result: uPA surface inh, Sfp PPTase inh, TCR activator)
CC(Cc1ccccc1)NC(=O)c1cc([N+](=O)[O-])ccc1Cl (stereo not given)	none
O=C(CCn1c(=O)c2ccccc2n(Cc2cccc([N+](=O)[O-])c2)c1=O)N1CCc2ccccc2C1	ClpP mod 25µM
O=C(C[C@H]1CC[C@H]2[C@@H](COC[C@@H](O)CN2S(=O)(=O)c2ccccc2)O1)N[C@@H]1CCN(Cc2ccccc2)C1	none (no result: uPA surface inh, Sfp PPTase inh, TCR activator)
c1coc(-c2ncc[nH]2)c1	none
O=C(NC(=S)Nc1cc([N+](=O)[O-])ccc1Cl)c1ccccc1	Sfp PPTase inh 56.2µM
COc1ccc2ccccc2c1/C=N/Nc1ccc(Cl)c(C(=O)O)c1	none (no result: ClpP mod)
O=C(CNC(=O)/C=C/c1ccco1)N=Nc1c(O)[nH]c2ccccc12	Sfp PPTase inh 20µM
CN(Cc1ccco1)C(=O)CCc1nc2sc3c(c2c(=O)[nH]1)CCCC3	uPA surface inh inconclusive
Cc1cccc(NC(=O)CSc2nc3c([nH]c4ccccc43)c(=O)n2-c2ccc(F)cc2)c1C	none (no result: uPA surface inh, Sfp PPTase inh, TCR activator)
COc1ccc2oc(=O)c(C(=O)NCc3cccnc3)cc2c1	ClpP mod 28µM
O=C(CSc1nnc2c(n1)[nH]c1ccccc12)Nc1ccc2c(c1)OCO2	Sfp PPTase inh 45µM (no result: uPA surface inh)
CCOC(=O)/C(C#N)=C/c1ccc(OC(=O)c2ccccn2)cc1	Sfp PPTase inh 50µM
O=C1C2C3C=CC(CC3)C2C(=O)N1c1ccccc1[N+](=O)[O-] (stereo not given)	Sfp PPTase inh 56µM (no result: ClpP mod)
CCn1c(SCC(=O)N(C)CC(=O)Nc2cccc(OC)c2)nnc1-c1ccco1	ClpP mod 28.2µM (no result: Sfp PPTase inh)
CCN1C(=O)c2cccc3cccc1c23	Sfp PPTase inh 15.8µM
O=C(NC(=C(Cl)Cl)S(=O)(=O)c1ccc(Cl)cc1)c1ccccc1	uPA surface inh 8.91µM
CC(=O)c1sc2nc(-c3cccs3)ccc2c1N	Sfp PPTase inh 50µM
Cc1ccc(NC(=O)N(CCCN2CCOCC2)Cc2cc3cc4c(cc3[nH]c2=O)OCO4)cc1	none
CCN1CCc2c(sc(N)c2C(N)=O)C1	Sfp PPTase inh 50µM, ClpP mod 14µM
O=C(Cn1cnnn1)Nc1cccc(S(=O)(=O)N2CCCCC2)c1	none (no result: ClpP mod)
